Laboratory results as given in PubChem BioAssay AID1850 (Southern Research Specialized Biocontainment Screening …, 2009).
Several values for one entry are separate records, joined by “and”; a condition that tells them apart may be missing. Equal values may be shown once. The whole screen tested about 310,000 compounds, of which about 1,000 (0.32%) were called active. The rule behind the calls is not given here. These entries were drawn from the full list. Entries with a potency or affinity are not part of this list.

experiment: Inhibition of PhoP regulon, Salmonella typhi GFP reporter cells, confirmation, 4 h (AID 1850); settings: Salmonella Typhi PhoP-promoter GFP reporter, fluorescence, at 50 µM, active compounds read high;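 note: 0% = induced wells with vehicle and 100% = uninduced wells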

Compound | inhibition
CCc1ccccc1NNC(=O)c1cc(C)on1 | -26.6% (inactive)
Cc1cc(OCC(=O)N2CCC(C(=O)O)(c3ccccc3)CC2)c2c(C)c(C)c(=O)oc2c1 | 1.07% (inactive)
O=C(Cn1cnc2c(oc3ccccc32)c1=O)N1CCCc2ccccc21 | 1.66% (inactive)
Cc1cc(NC(=O)c2cccc(S(=O)(=O)N3CC(c4ccccc4)CC3=O)c2)no1 (stereo not given) | -38.2% (inactive)
O=C1CC(C(=O)Nc2ccccc2)S/C(=N\NC(=O)c2ccccc2Cl)N1 (stereo not given) | 21.9% (inactive)
OC(c1cc(-c2ccc(C(F)(F)F)cc2)nc(C(F)(F)F)c1)C1CCCCN1 (stereo not given) | -0.73% (inactive)
COc1ccc(OC)c(C(O)C2CCCCN2)c1 (stereo not given) | -3.76% (inactive)
OC(c1cc(C(F)(F)F)nc2c(Cl)cc(Cl)cc12)C1CCCCN1 (stereo not given) | 0.54% (inactive)
O=C(O)c1cc(C(F)(F)F)nc2c(C(F)(F)F)cccc12 | -2.04% (inactive)
COc1ccc(C2Cc3ccccc3C(=O)O2)cc1 (stereo not given) | 7.74% (inactive)
CSCCC(NC(N)=O)C(=O)NCc1cccc(Cl)c1 (stereo not given) | 3.4% (inactive)
CN(C(=O)c1ccco1)c1nc(-c2ccccc2)cs1 | -0.59% (inactive)
CN(C)C(=O)c1cn(-c2ccccc2)nc1-c1cc2ccccc2oc1=O | -9.39% (inactive)
CSC1=NC(C)(C)C=C(/C=C/c2ccc(Cl)cc2Cl)N1 | 4.11% (inactive)
Clc1ccc(/C=C/c2nc3ccccc3[nH]2)c(Cl)c1 | 7.7% (inactive)
CC(c1ccccc1)N1CC(C(=O)NC2CCCC2)CC1=O (stereo not given) | -13.4% (inactive)
CCOC(=O)CC1(NC(=O)C2CCC(=O)N(Cc3ccccc3F)C2)CCCCC1 (stereo not given) | -14.3% (inactive)
CN(C)CCCN(C(=O)c1ccco1)c1nc2c(F)cc(F)cc2s1 | 1.38% (inactive)
CCn1cc(C(=O)O)c(=O)c2cc(F)c(N3CCN(C(=S)NC(=O)c4ccccc4Cl)CC3)cc21 | 11.6% (inactive)
CCn1cc(C(=O)O)c(=O)c2cc(F)c(N3CCN(C(=S)NC(=O)c4ccccc4Br)CC3)cc21 | -18.1% (inactive)
Cc1cc(S(=O)(=O)Nc2ccc(C(=O)N3CCN(c4ccccc4O)CC3)cc2)ccc1F | -8.67% (inactive)
COc1ccc(Cn2cc(F)c(=O)n(C)c2=O)cc1[N+](=O)[O-] | 4.35% (inactive)
Cc1ccc(S(=O)(=O)N2CCCC(C(=O)NCC3COCCO3)C2)cc1 (stereo not given) | -3.93% (inactive)
O=C(N/N=C\c1ccc(O)c([N+](=O)[O-])c1)C1COc2ccccc2O1 (stereo not given) | 1.19% (inactive)

Compound | inhibition
COc1cc([N+](=O)[O-])cc(/C=N\NC(=O)C2COc3ccccc3O2)c1O (stereo not given) | 16.3% (inactive)
O=C(N/N=C/c1cccc([N+](=O)[O-])c1)C1COc2ccccc2O1 (stereo not given) | -0.57% (inactive)
O=C(N/N=C\c1ccc(-c2ccccc2[N+](=O)[O-])o1)C1COc2ccccc2O1 (stereo not given) | 6.46% (inactive)
CCOC(=O)C1(Cc2ccccc2C(F)(F)F)CCN(Cc2ccon2)CC1 | -14.2% (inactive)
O=C(Cn1cnc(S(=O)(=O)N2CCCC2)c1)Nc1cccc(Br)c1 | -2.76% (inactive)
O=C(Nn1cnnc1)c1ccccc1-c1ccccc1 | 9.02% (inactive)
COc1cccc(-c2ccc3nnc(SCC(=O)N4CCCC4)n3n2)c1 | 1.13% (inactive)
CCN1C(=O)NC(c2ccc(Cl)cc2)C2=C1CCCC2=O (stereo not given) | -16.4% (inactive)
OCCN1CCN(CC(O)COC(c2ccc(F)cc2)c2ccc(F)cc2)CC1 (stereo not given) | -5.69% (inactive)
O=C(CN1CCCC1)N1CCCC(c2ccc(F)cc2)c2ccc(F)cc21 (stereo not given) | -12.7% (inactive)
N/C(CC(=O)Nc1ccc(F)c(Cl)c1)=N\OC(=O)c1cccs1 | -6.75% (inactive)
CC(=O)Cc1nsc(Nc2ccc(C)cc2)n1 | 0.05% (inactive)
COC(=O)c1cc(-c2cccc([N+](=O)[O-])c2)c2c(=O)n(C)c(=O)n(C)c2n1 | 0.74% (inactive)
CC1CCC(C(C)C)C(OC(=O)COC(=O)c2ccccc2N)C1 (stereo not given) | -3.26% (inactive)
CC1CCC(C(C)C)C(OC(=O)Cn2c(-c3ccc(Br)cc3)[n+](C)c3ccccc32)C1 (stereo not given) | -12.1% (inactive)
CC1CCC(C(C)C)C(OC(=O)COC(=O)c2ccc(N)cc2)C1 (stereo not given) | -3.86% (inactive)
CC1CCC(C(C)C)C(OC(=O)Cn2c(-c3ccccc3)[n+](C)c3ccccc32)C1 (stereo not given) | 7.04% (inactive) and -8.34% (inactive)
CC1CCC(C(C)C)C(OC(=O)Cn2c(-c3ccc(F)cc3)[n+](C)c3ccccc32)C1 (stereo not given) | 9.13% (inactive)
CC1CCC(C(C)C)C(OC(=O)CSc2nccc(=O)[nH]2)C1 (stereo not given) | -9.72% (inactive)
CCOC(=O)c1cnc2ccc(OC)cc2c1NCCN1CCOCC1 | -3.63% (inactive)
COc1ccc(OC)c(NC(=O)c2nnn(CC(=O)Nc3ccc4c(c3)OCO4)c2N)c1 | -17.1% (inactive)
CN(C(=O)C1CCN(S(=O)(=O)c2cccs2)CC1)C1CCCCC1 | -11.4% (inactive)
CC(=O)Nc1ccc(OCCC[n+]2cccc(C(=O)[O-])c2)cc1 | 5.76% (inactive)
CCC(C)(C)c1ccc(OCCCC[n+]2cccc(C)c2C)c(C(C)(C)CC)c1 | 9.55% (inactive)

Compound | inhibition
CC(=O)Nc1ccc(OCCC[n+]2ccccc2)cc1 | -5.56% (inactive)
Cc1ccc[n+](Cc2ccc([N+](=O)[O-])cc2)c1 | -2.48% (inactive)
Cc1cc(=O)oc2cc(OCCCC[n+]3ccccc3)ccc12 | -6.05% (inactive)
CCCCOc1ccc(CCN)cc1Cl | -8.19% (inactive)
CCCCCc1ccc(OCCCC[n+]2ccc(C)cc2)c(CCCCC)c1 | -3.58% (inactive)
CCC(C)(C)c1ccc(OCCCC[n+]2ccc(C)cc2)c(C(C)(C)CC)c1 | 6.7% (inactive)
COc1ccc(N(C(C)C(=O)N/N=C/c2ccc(OCC(C)C)cc2)S(C)(=O)=O)cc1 (stereo not given) | -7.5% (inactive)
O=c1[nH]c(=O)n(C2CCCCCC2)c(O)c1C=NCc1cccnc1 | 0.08% (inactive)
Cn1nc(CC(=O)Nc2ncc(Br)s2)c2ccccc2c1=O | -7.27% (inactive)
COc1ccc(S(=O)(=O)N2CCCC(C(=O)NC3CC3)C2)cc1Cl (stereo not given) | 4.9% (inactive)
CC1CCCN(C2=NC(=O)/C(=C/c3cn(-c4ccccc4)nc3-c3cccc(S(=O)(=O)N(C)C)c3)S2)C1 (stereo not given) | -7.62% (inactive)
Cc1cc(Br)c(NC(=O)COC(=O)CSc2nnc(-c3ccc(Cl)cc3)o2)c(Br)c1 | 6% (inactive)
Cc1ccc(S(=O)(=O)NCCC(=O)Nc2ccc(Cl)c(Cl)c2)cc1 | -0.17% (inactive)
COCc1cc(=O)n2[nH]c(N)nc2n1 | 6.29% (inactive)
CCOC(=O)[C@@H]1[C@H]2COc3cc(OC)ccc3[C@@H]2N2C(=O)N(c3ccc(C)cc3)C(=O)[C@]12C | -2.59% (inactive)
CCn1c(/C=C/N(C)c2ccccc2)[n+](CC)c2ccc(Cl)cc21 | 20.2% (inactive)
CC[n+]1c(/C=C/N(C)c2ccccc2)sc2ccc(Cl)cc21 | -2.8% (inactive)
Cc1ccc(SCC(=O)NCCSC(C)(C)C)cc1 | -5.44% (inactive)
CC(=O)Nc1ccc(S(=O)(=O)NCCCc2ccccc2)cc1 | -4.81% (inactive)
Cc1ccc2nc(N(CCCN(C)C)C(=O)c3ccc(Br)s3)sc2c1 | 4.27% (inactive)
Cc1ccc2sc(N(CCCN(C)C)C(=O)c3nc4ccccc4s3)nc2c1C | 11.1% (inactive)
CC(NCc1ccc(Cl)cc1Cl)C(O)c1ccccc1 (stereo not given) | -10% (inactive)
CSc1ccc(CNC(C)C(O)c2ccccc2)cc1 (stereo not given) | 20.7% (inactive)
CC(NCc1ccc(Cl)cc1)C(O)c1ccccc1 (stereo not given) | 32.7% (inactive)

Compound | inhibition
CC(NCc1ccccc1Cl)C(O)c1ccccc1 (stereo not given) | 3.04% (inactive)
CCOc1ccc(-c2nc(CSCC(=O)NC3CC3)c(C)o2)cc1 | 5.51% (inactive)
O=C(Nc1cc(Cl)ccc1-n1cncn1)c1ccc(F)c(S(=O)(=O)N2CCOCC2)c1 | 6.99% (inactive)
CC(C)c1ccc(NC(=S)N2CCN(Cc3ccccc3)CC2)cc1 | 14.4% (inactive)
COc1ccc(CNc2nc3ccccc3n2CCN2CCOCC2)cc1 | 14.4% (inactive)
COc1ccc(CC(=O)N2CCC(Nc3nc4ccccc4n3Cc3ccc(F)cc3)CC2)cc1 | 8.15% (inactive)
CC(C)=C(NC(=O)c1ccccc1Br)C(=O)NCCc1nc2ccccc2[nH]1 | 3.02% (inactive)
Cc1ccccc1Nc1nc(Nc2ccccc2C)nc(SC2=NCCS2)n1 | 5.86% (inactive)
OC(CNCC(c1ccc(Cl)cc1Cl)c1c[nH]c2ccccc12)c1ccccc1 (stereo not given) | -5.36% (inactive)
CCCCNC(=S)NCC(c1ccccc1)c1c[nH]c2ccccc12 (stereo not given) | 0.6% (inactive)
O=C(O)CCN1C(=O)c2ccc(NC(=O)C(c3ccccc3)c3ccccc3)cc2C1=O | 3.59% (inactive)
Cn1c(=O)c2c(ncn2CC(=O)Nc2nc(-c3ccccc3Cl)cs2)n(C)c1=O | 21.1% (inactive)
CCc1ccc2nc3nc(C)cc(C)c3c(N)c2c1 | -15% (inactive)
Cc1cc(C)c2c(N)c3cccc(C)c3nc2n1 | -7.17% (inactive)
CC(=O)c1ccc(NC(=O)CSc2nc(N)c3cc4c(nc3n2)CCCC4)cc1 | -7.23% (inactive)
Cc1cc(C)c(OCC(=O)OCC(=O)NCCC2=CCCCC2)c(C)c1 | 1.39% (inactive)
CC12CN3CCN(C1)CC(C)(C3)C2=NN | 6.55% (inactive)
NC(=S)N/N=C/c1c(O)ccc2ccccc12 | -1.9% (inactive)
Oc1ccc2ccccc2c1/C=N/Nc1ccccc1 | -3.44% (inactive)
O=C(N/N=C\c1c(O)ccc2ccccc12)c1ccc(O)cc1 | -4.79% (inactive)
O=c1c2ccccc2nc(N/N=C/c2ccc(O)cc2)n1O | 10.2% (inactive)
Cc1ccccc1/C=N/Nc1nc2ccccc2c(=O)n1O | -20.3% (inactive)
Cc1ccc(C(=O)N/N=C/c2c(O)ccc3ccccc23)cn1 | -2.29% (inactive)
